Source: the supplement of paper PMC10849652
Of roughly 7,900 targets only a part is listed; those with a hit were picked by preference. About 0.6% of all pairs of compound and target were hits. Unmarked numbers belong to inactive results.

Key:
Experiment in all cases: log2 fold change, soluble protein after heating vs DMSO (PISA); higher = thermal stabilisation; K562 cells, 10 uM, 30 min; active = over 0.2 and 3.5 SD of the protein, either way, in both replicates (recomputed)
bafetinib = compound: Cc1ccc(NC(=O)c2ccc(CN3CC[C@H](N(C)C)C3)c(C(F)(F)F)c2)cc1Nc1nccc(-c2cncnc2)n1 [bafetinib]
Summary of the method: (§1)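 Soluble protein was quantified by TMTpro 16plex LC-MS/MS after channel sums were equalised. It was obtained as the supernatant after 21,000xg for 90 min from pooled aliquots of K562 cells (2×10^6 cells/mL, 10 μM compound, 30 min) heated for 3 min across 48°C-58°C and extracted in PBS with 0.5% NP-40 at 4°C. Thermal stability values are relative to control samples and come from duplicates. They are given as log2 fold changes.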

[1] = compound: Cc1cccc(CC(=O)N2CCc3c2ccc(-c2cn(C)c4ncnc(N)c24)c3F)n1
Summary of the method: as §1

nilotinib = compound: Cc1cn(-c2cc(NC(=O)c3ccc(C)c(Nc4nccc(-c5cccnc5)n4)c3)cc(C(F)(F)F)c2)cn1 [nilotinib]
Summary of the method: as §1

[2] = compound: Cc1nc(Nc2n[nH]c3c2CN(C(=O)N[C@H](CN(C)C)c2ccccc2)C3(C)C)c2sccc2n1
Summary of the method: as §1

dasatinib = compound: Cc1nc(Nc2ncc(C(=O)Nc3c(C)cccc3Cl)s2)cc(N2CCN(CCO)CC2)n1 [dasatinib]
Summary of the method: as §1

[3] = compound: Cc1ncc(-c2ccnc(Nc3ccc(S(C)(=O)=O)cc3)n2)n1C(C)C
Summary of the method: as §1

[4] = compound: Cn1cc(-c2ccc3c(c2)CCN3C(=O)Cc2cccc(C(F)(F)F)c2)c2c(N)ncnc21
Summary of the method: as §1

[5] = compound: Cn1cc(-c2ccc3nnc(C(F)(F)c4ccc5ncccc5c4)n3n2)cn1
Summary of the method: as §1

tipifarnib = compound: Cn1cncc1[C@@](N)(c1ccc(Cl)cc1)c1ccc2c(c1)c(-c1cccc(Cl)c1)cc(=O)n2C [tipifarnib]
Summary of the method: as §1

mubritinib = compound: FC(F)(F)c1ccc(/C=C/c2nc(COc3ccc(CCCCn4ccnn4)cc3)co2)cc1 [mubritinib]
Summary of the method: as §1

[6] = compound: NC(=O)Nc1cc(-c2cccc(F)c2)sc1C(=O)N[C@H]1CCCNC1
Summary of the method: as §1

[7] = compound: NC(=O)c1cnc(N[C@@H]2CCCC[C@@H]2N)nc1Nc1cccc(-n2nccn2)c1
Summary of the method: as §1

[8] = compound: NC1(c2ccc(-c3nc4ccn5c(=O)[nH]nc5c4cc3-c3ccccc3)cc2)CCC1
Summary of the method: as §1

[9] = compound: NCC(=O)Nc1ccc(-n2nc(C(F)(F)F)cc2-c2ccc3c(ccc4ccccc43)c2)cc1
Summary of the method: as §1

entinostat = compound: Nc1ccccc1NC(=O)c1ccc(CNC(=O)OCc2cccnc2)cc1 [entinostat]
Summary of the method: as §1

vorinostat = compound: O=C(CCCCCCC(=O)Nc1ccccc1)NO [vorinostat]
Summary of the method: as §1

citarinostat = compound: O=C(CCCCCCNC(=O)c1cnc(N(c2ccccc2)c2ccccc2Cl)nc1)NO [citarinostat]
Summary of the method: as §1

silmitasertib = compound: O=C(O)c1ccc2c(c1)nc(Nc1cccc(Cl)c1)c1ccncc12 [silmitasertib]
Summary of the method: as §1

[10] = compound: O=C1NC(=O)C(c2cnc3ccccn23)=C1c1cn2c3c(cc(F)cc13)CN(C(=O)N1CCCCC1)CC2
Summary of the method: as §1

[11] = compound: c1cc(OCCN2CCCCC2)cc(-c2n[nH]c3ccc(-c4nnc[nH]4)cc23)c1
Summary of the method: as §1

UniProt P26641, sequence (P26641 whole entry, looked up): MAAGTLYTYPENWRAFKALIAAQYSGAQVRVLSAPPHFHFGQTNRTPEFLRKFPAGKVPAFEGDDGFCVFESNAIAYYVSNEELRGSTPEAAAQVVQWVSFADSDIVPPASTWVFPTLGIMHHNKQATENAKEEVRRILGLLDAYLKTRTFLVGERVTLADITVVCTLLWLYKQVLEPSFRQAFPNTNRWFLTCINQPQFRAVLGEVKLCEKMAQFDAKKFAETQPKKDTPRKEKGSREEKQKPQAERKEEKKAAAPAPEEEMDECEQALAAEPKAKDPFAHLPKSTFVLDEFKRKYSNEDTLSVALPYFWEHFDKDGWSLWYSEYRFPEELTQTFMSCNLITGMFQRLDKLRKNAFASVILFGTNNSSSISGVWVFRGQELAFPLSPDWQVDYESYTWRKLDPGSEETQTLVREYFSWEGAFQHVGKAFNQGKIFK
UniProt Q9NV06, sequence (Q9NV06 whole entry, looked up): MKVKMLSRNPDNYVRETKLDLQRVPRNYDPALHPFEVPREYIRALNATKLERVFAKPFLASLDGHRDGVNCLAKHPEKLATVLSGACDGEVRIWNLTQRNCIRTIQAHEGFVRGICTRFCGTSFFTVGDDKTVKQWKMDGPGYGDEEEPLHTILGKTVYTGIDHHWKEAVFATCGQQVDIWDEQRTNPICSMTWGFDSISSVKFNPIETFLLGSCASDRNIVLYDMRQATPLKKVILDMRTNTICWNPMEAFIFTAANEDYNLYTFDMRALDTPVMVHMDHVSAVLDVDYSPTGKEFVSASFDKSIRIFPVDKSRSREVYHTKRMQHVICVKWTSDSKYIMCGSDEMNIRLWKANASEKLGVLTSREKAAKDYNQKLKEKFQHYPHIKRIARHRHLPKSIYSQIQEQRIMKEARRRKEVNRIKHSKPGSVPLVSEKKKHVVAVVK
UniProt P39656, sequence (P39656 whole entry, looked up): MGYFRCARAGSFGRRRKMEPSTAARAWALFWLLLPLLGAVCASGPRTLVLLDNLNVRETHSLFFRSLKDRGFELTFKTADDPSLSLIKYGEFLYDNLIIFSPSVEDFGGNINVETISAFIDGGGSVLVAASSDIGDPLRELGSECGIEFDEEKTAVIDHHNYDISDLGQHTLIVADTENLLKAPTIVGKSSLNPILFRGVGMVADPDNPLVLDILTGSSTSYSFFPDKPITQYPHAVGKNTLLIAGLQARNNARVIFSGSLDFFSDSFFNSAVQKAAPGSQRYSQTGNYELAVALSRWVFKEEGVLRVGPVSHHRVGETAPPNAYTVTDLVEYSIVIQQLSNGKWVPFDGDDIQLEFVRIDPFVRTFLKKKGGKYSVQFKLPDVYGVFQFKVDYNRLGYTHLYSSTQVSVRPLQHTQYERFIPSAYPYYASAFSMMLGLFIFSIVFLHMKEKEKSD
UniProt Q15392, sequence (Q15392 whole entry, looked up): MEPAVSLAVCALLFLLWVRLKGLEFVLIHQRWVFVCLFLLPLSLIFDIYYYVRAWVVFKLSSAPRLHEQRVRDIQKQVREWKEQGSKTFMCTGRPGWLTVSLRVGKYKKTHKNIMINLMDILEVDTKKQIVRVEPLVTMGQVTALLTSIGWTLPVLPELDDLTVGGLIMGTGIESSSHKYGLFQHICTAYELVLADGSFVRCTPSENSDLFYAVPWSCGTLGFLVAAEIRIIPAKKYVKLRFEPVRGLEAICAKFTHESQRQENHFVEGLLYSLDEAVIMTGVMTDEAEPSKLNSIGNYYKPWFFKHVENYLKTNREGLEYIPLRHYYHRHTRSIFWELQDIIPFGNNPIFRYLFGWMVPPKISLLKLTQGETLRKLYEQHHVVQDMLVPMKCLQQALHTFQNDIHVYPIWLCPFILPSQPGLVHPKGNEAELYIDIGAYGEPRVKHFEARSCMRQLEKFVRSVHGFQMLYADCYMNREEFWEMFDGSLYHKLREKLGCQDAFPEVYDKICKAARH
UniProt Q86UK5, sequence (Q86UK5 whole entry, looked up): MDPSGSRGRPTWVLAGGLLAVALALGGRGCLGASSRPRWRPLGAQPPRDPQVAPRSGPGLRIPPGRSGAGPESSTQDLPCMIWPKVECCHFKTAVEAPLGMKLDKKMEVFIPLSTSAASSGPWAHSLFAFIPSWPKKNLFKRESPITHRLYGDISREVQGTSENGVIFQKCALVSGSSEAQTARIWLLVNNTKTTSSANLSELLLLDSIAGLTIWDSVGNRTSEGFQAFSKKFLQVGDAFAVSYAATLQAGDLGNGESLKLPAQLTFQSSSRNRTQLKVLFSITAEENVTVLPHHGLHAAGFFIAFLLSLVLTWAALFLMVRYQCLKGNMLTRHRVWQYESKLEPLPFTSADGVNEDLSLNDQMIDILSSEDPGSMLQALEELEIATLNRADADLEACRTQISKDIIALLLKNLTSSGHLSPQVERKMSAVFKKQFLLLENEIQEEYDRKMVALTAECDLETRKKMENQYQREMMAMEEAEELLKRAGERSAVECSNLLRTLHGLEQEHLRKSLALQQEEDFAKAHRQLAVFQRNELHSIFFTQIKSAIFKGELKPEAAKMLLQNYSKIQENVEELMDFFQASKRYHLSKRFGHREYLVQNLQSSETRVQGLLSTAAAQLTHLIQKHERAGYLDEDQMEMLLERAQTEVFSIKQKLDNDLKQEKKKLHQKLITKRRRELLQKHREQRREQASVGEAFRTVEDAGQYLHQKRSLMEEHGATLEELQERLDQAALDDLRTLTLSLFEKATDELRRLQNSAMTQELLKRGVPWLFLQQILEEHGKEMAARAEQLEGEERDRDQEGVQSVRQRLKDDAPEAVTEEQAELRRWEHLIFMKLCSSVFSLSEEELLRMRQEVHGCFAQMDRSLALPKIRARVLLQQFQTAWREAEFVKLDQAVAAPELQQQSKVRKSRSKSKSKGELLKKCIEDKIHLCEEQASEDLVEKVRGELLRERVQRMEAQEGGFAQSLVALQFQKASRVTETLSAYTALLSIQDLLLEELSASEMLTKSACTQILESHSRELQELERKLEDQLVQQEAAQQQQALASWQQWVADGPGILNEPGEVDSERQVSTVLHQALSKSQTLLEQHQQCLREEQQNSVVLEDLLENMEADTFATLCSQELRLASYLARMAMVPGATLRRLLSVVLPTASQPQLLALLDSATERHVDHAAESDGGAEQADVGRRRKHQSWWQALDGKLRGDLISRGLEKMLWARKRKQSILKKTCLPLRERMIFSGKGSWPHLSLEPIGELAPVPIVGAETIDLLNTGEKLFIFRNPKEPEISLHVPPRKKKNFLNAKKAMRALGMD
UniProt Q8NBA8, sequence (Q8NBA8 whole entry, looked up): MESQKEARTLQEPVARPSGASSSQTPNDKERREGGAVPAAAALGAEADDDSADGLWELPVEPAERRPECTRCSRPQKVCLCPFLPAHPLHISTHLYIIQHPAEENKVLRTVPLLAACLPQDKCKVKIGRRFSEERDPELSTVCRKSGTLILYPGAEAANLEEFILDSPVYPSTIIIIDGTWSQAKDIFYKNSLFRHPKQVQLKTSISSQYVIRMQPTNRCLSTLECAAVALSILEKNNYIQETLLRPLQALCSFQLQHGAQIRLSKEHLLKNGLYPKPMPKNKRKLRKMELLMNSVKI
UniProt Q9NV70, sequence (Q9NV70 whole entry, looked up): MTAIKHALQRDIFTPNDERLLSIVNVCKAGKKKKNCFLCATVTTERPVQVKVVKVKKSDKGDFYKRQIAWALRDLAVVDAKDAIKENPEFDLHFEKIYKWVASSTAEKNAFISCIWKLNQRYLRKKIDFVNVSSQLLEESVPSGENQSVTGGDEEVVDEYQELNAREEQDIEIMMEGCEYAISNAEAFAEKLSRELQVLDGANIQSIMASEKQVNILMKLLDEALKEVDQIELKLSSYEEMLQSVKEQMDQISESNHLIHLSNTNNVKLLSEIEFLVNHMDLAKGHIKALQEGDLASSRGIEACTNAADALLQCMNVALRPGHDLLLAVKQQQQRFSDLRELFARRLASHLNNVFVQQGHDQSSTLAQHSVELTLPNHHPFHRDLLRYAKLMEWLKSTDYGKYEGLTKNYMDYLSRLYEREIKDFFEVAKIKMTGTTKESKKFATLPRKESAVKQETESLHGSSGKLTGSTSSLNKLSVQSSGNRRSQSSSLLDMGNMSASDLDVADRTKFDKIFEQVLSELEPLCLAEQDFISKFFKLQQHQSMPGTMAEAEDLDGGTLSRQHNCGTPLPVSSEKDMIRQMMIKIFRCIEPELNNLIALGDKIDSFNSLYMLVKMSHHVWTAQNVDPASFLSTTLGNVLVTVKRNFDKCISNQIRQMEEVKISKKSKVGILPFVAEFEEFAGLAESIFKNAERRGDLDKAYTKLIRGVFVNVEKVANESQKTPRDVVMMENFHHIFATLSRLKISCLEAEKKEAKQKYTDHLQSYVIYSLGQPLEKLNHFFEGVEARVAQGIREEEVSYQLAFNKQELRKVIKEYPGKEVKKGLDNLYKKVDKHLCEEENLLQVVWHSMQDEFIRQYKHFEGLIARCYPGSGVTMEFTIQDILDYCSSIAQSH
UniProt P24534, sequence (P24534 whole entry, looked up): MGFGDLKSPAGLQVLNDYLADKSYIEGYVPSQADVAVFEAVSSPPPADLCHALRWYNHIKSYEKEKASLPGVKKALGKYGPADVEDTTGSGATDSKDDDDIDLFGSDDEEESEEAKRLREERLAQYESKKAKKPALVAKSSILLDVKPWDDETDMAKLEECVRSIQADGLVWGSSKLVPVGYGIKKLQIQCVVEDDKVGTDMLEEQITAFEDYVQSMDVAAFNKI
UniProt Q9NXF7, sequence (Q9NXF7 whole entry, looked up): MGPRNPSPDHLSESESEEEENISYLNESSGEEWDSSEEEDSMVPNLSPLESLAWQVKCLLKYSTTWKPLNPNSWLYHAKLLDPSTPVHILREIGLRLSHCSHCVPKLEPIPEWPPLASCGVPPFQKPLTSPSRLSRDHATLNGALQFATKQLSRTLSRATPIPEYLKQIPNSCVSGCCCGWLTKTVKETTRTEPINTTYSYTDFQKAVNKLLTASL

Target | log2 fold change (bafetinib) | log2 fold change [1] | log2 fold change (nilotinib) | log2 fold change [2] | log2 fold change (dasatinib) | log2 fold change [3] | log2 fold change [4] | log2 fold change [5] | log2 fold change (tipifarnib) | log2 fold change (mubritinib) | log2 fold change [6] | log2 fold change [7] | log2 fold change [8] | log2 fold change [9] | log2 fold change (entinostat) | log2 fold change (vorinostat) | log2 fold change (citarinostat) | log2 fold change (silmitasertib) | log2 fold change [10] | log2 fold change [11]
ESYT1 isoform 2 (UniProt Q9BSJ8) | 0.112 | 0.137 | -0.088 | -0.208 | -0.147 | 0.022 | -0.059 | -0.06 | 0.007 | -0.092 | 0.062 | 0.004 | -0.004 | -0.044 | 0.086 | 0.122 | 0.033 | 0.041 | 0.187 | -0.048
DHCR24 (UniProt Q15392) | 1.39 (active) | -0.001 | -0.03 | 0.025 | 0.127 | 0.577 | 0.292 | 0.043 | -0.006 | 0.47 | -0.022 | -0.037 | 0.048 | -0.024 | -0.082 | -0.012 | 0 | -0.018 | 0.041 | 1.08 (active)
DTWD2 (UniProt Q8NBA8) | -0.023 | -0.008 | 0.065 | -0.019 | 0.126 | 0.022 | 0.215 | 0.096 | -0.071 | -0.087 | 0.284 | -0.03 | -0.058 | 0.068 | -0.079 | 0 | 0.152 | 0.089 | 0.26 | -0.123
EVC2 (UniProt Q86UK5) | -0.08 | 0.023 | -0.066 | -0.092 | -0.043 | 0.131 | -0.149 | -0.148 | 0.162 | -0.053 | -0.074 | -0.129 | 0.013 | -0.268 | 0.004 | -0.071 | 0.024 | -0.042 | 0.024 | -0.114
DCAF16 (UniProt Q9NXF7) | -0.051 | -0.056 | -0.005 | -0.004 | -0.179 | 0.005 | -0.031 | 0.091 | -0.155 | -0.085 | -0.122 | -0.109 | -0.09 | -0.036 | 0.02 | 0.004 | 0.07 | 0.082 | -0.09 | -0.041
EXOC1 (UniProt Q9NV70) | 0.061 | 0.025 | -0.034 | -0.069 | -0.126 | -0.051 | -0.008 | 0.026 | -0.098 | 0.032 | 0.043 | -0.162 | -0.228 | -0.065 | 0.062 | 0.082 | 0.014 | 0.127 | 0.069 | -0.165
DDOST (UniProt P39656) | -0.035 | -0.001 | -0.005 | 0.033 | 0.016 | -0.039 | -0.04 | 0 | 0.047 | -0.022 | 0.003 | -0.013 | -0.057 | 0.014 | 0.007 | -0.036 | 0.017 | 0.05 | -0.017 | -0.116
ECPAS (UniProt Q5VYK3) | 0.031 | 0.105 | -0.067 | -0.038 | -0.255 (active) | 0.077 | -0.011 | -0.043 | -0.202 | 0.021 | -0.009 | -0.024 | -0.169 | -0.035 | 0.073 | 0.077 | 0.08 | 0.071 | -0.038 | -0.032
DYNC1I2 isoform 5 (UniProt Q13409) | -0.071 | -0.018 | 0.015 | 0.002 | -0.012 | 0.011 | 0.003 | -0.008 | -0.038 | 0.046 | -0.021 | -0.016 | -0.023 | 0.059 | -0.018 | -0.044 | 0.015 | 0.004 | -0.012 | 0.004
ERCC6 (UniProt Q03468) | -0.775 (active) | -0.016 | 0.041 | -0.087 | -0.043 | -0.021 | 0.129 | -0.094 | 0.019 | 0.059 | -0.288 | -0.022 | -0.062 | 0.034 | -0.191 | -0.003 | -0.213 | 0.079 | 0.013 | -0.236
CUX1 isoform 3 (UniProt P39880) | -0.054 | -0.032 | -0.008 | -0.06 | -0.016 | 0.044 | 0.023 | 0.08 | 0.046 | 0.037 | -0.016 | -0.006 | -0.034 | -0.076 | -0.028 | 0.034 | 0.019 | 0.046 | -0.022 | -0.004
EEF1G isoform 2 (UniProt P26641) | 0.033 | 0.083 | -0.034 | -0.03 | -0.032 | 0.045 | -0.03 | -0.05 | -0.124 | 0.028 | -0.005 | -0.039 | -0.1 | 0.011 | 0.036 | 0.059 | 0.035 | 0.014 | 0.003 | -0.046
DBNL isoform 3 (UniProt Q9UJU6) | 0.048 | -0.007 | -0.05 | -0.071 | -0.098 | -0.013 | -0.003 | 0.057 | -0.096 | 0.032 | 0.021 | -0.022 | -0.109 | -0.061 | -0.003 | -0.01 | 0.063 | 0.058 | 0.012 | 0.007
EEF1B2 (UniProt P24534) | 0.006 | 0.025 | -0.042 | -0.03 | 0.026 | 0.043 | -0.057 | -0.054 | -0.109 | 0.058 | 0.012 | -0.112 | -0.035 | -0.09 | 0.04 | 0.02 | 0.004 | 0.027 | -0.007 | -0.035
DFFB (UniProt O76075) | 0.042 | -0.032 | -0.047 | -0.156 | -0.057 | 0.056 | -0.053 | 0.002 | -0.072 | 0.019 | 0.028 | -0.064 | -0.037 | 0.069 | 0 | 0.016 | 0.057 | 0.087 | 0.048 | -0.08
DCAF13 (UniProt Q9NV06) | 0.178 | 0 | 0.006 | 0.102 | 0.077 | -0.05 | -0.249 | -0.173 | 0.193 | -0.106 | -0.004 | 0.049 | 0.196 | 0.077 | -0.058 | 0.004 | -0.044 | 0.108 | 0.054 | -0.077
